About 83,000 compounds went through this panel and 20% of them were active in at least one assay; those are over-represented in the sample as a whole.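 Assay: single dose, 48 h. Readout: percent growth (0 = no net growth; negative = cell death). Active: <10.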 A number with no mark means an inactive call. Calls of active or inactive are those of the source.
Test system: SNB-19 CNS
Experiment: NCI-60 one-dose screen, 48 h (100 = growth as untreated, 0 = no growth, -100 = all killed)
Settings: 10 µM unless noted

| Structure (SMILES) | growth |
| --- | --- |
| O=C(/C=C/c1ccc(Oc2ccc(Br)cc2)cc1)c1ccc(Br)cc1 | 97.6% |
| CO[C@H](C(=O)[C@@H](O)[C@@H](C)O)[C@@H]1Cc2cc3cc(O[C@H]4C[C@@H](O[C@H]5C[C@@H](O)[C@H](O)C(C)O5)[C@H](O)C(C)(O)O4)cc(O)c3c(O)c2C(=O)[C@H]1O[C@H]1C[C@@H](O[C@H]2C[C@@H](O[C@H]3C[C@@H](OC)[C@H](O)C(C)O3)[C@@H](O)C(C)O2)[C@H](O)C(C)O1 (some centres not stated) | 24.4% |
| FC(F)(F)Oc1cccc(-c2cnc3ccc(-c4ccncc4)nn23)c1 | 23.5% |
| O=S(=O)(Nc1cc(Sc2cccc3cccnc23)c(O)c2ccccc12)c1ccccc1 | 43.4% |
| Cc1ccc(-c2nc(SCc3nc4cc(Cl)c(Cl)cc4[nH]3)[nH]c(=O)c2C#N)cc1 | 106% |
| CN(C)S(=O)(=O)Oc1ccc(-c2sc3cc(OS(=O)(=O)N(C)C)ccc3c2C(=O)c2ccc(OCCN3CCCCC3)cc2)cc1 | 58.2% |
| COc1ccc(C2=NN(C(C)=O)C(c3cn(-c4ccccc4)nc3-c3ccc(Cl)cc3)C2)cc1 (configuration not stated) | 34.2% |
| O=C(CSc1nnc(-c2cc(-c3ccccc3)nc3ccccc23)n1-c1ccccc1)Nc1ccc(C(=O)/C=C/c2ccc(Cl)cc2)cc1 | 101% |
| CCOC(=O)C(=Cc1ccc(-c2ccccc2)cc1)C(=O)OCC | 54.9% |
| Cc1ccc(S(=O)(=O)N2CCC(=O)c3ccccc32)cc1 | 69.4% |
| COc1ccccc1N(C(C)=O)C1=C(Cl)C(=O)c2ccccc2C1=O | 34% |
| C=C(C)[C@@H]1CC[C@]2(C(N)=O)CC[C@]3(C)[C@H](CC[C@@H]4[C@@]5(C)CC[C@H](OCCC#N)C(C)(C)[C@@H]5CC[C@]43C)[C@@H]12 | 81.2% |
| CN(C)CCCC1(c2ccc(F)cc2)OCc2cc(-c3cc4ccccc4s3)ccc21 (configuration not stated) | 71.2% |
| [2H]C([2H])([2H])Oc1ccc(F)cc1/C=C/C(=O)/C=C(/C=C/c1cc(F)ccc1OC([2H])([2H])[2H])OB(F)F | 94.9% |
| COc1ccc(/C(C)=C(/c2ccc(OCCCN(C)C)cc2)c2ccc(OC(=O)c3ccccc3)cc2)cc1 | 94.8% |
| Cc1ccc2c(=O)cc(C(=O)Nc3sc4c(c3C(=O)NCc3cccnc3)CCCC4)oc2c1C | 96.1% |

| Structure (SMILES) | growth |
| --- | --- |
| CCCCCCCC/C=C\CCCCCCCCOc1ccc(CC(=O)NCC[N+]2(C)CCOCC2)cc1 | 38.7% |
| O=C1/C(=C/c2ccc(F)cc2)CN(C(=O)C(Cl)Cl)C/C1=C\c1ccc(F)cc1 | -87% (active) |
| COc1ccc(Nc2ncccc2/C=C/C(=O)c2cc(OC)c(OC)c(OC)c2)cc1 | 33.4% |
| O=C(Cc1cccc(OC(F)(F)F)c1)Nc1ccc(CCCCc2nnc(NC(=O)Cc3ccccn3)s2)nn1 | 84.9% |
| C=C1C(=O)O[C@H]2[C@H]1CC/C(COC(=O)/C=C\C(=O)NCc1ccc(Cn3c(=O)sn(CCCl)c3=O)cc1)=C\CC[C@@]1(C)O[C@@H]21 | 111% |
| CNC(=O)c1ccccc1Nc1nc(Nc2cc(OC)c(OC)c(OC)c2)ncc1Br | 6.35% (active) |
| Cc1ccc(C=C2C(=O)NC(=O)NC2=O)cc1 | 106% |
| O=C(CN1CCCCCC1)Nc1nc2ccc(NCc3ccc(Cl)cc3)cc2s1 | 95.8% |
| COc1ccc(C(=O)Cn2c(C(=O)c3ccc(Cl)cc3)nc3ccccc32)cc1 | 74% |
| C#CCO[C@H]1CC(CC#C)(CC#C)C(=O)[C@@H]2[C@H]1[C@H]1C[C@@H]3[C@@]4(C)CCC[C@@](C)(C(=O)OC)[C@@H]4CC[C@@]23C=C1C(C)C | 93.4% |
| Fc1ccc2[nH]cc(-c3nc(-c4c[nH]c5ccncc45)cs3)c2c1 | -48.4% (active) |
| O=C(CSc1nc(-c2ccccc2)cc(=O)[nH]1)Nc1nc(-c2ccccc2)cs1 | 105% |
| O=C1/C(=C2\SC(=S)N(C3CC3)C2=O)SC(=S)N1C1CC1 | 99.2% |
| COc1ccc(Cn2cc3c(c2-c2ccccc2)CCc2cnoc2-3)cc1 | 39.8% |
| Cc1nn(-c2ccccc2)c(N)c1N=C1NC(=O)/C(=C/c2ccc(Br)cc2)S1 | 73.5% |
| CN(C)c1ccc(/C=C(\C#N)c2cc3ccccc3[nH]2)cc1 | 29.5% |
